The record followed here is ChEMBL document CHEMBL2218924, “A broad activity screen in support of a chemogenomic map for kinase signalling research and drug discovery” (Biochem J, 2013).

Assay [1] concerns the target Death-associated protein kinase 1 (Homo sapiens) (UniProt P53355). The settings on record: at 10 µM.
The target in assay [2] is Death-associated protein kinase 2 (Homo sapiens) (UniProt Q9UIK4). The settings on record: at 1 µM.
For assay [3] the target is unchanged. The settings on record: at 10 µM.
The target in assay [4] is T1, Serine/threonine-protein kinase DCLK2 (Homo sapiens) (UniProt Q8N568).
T1 sequence (whole entry): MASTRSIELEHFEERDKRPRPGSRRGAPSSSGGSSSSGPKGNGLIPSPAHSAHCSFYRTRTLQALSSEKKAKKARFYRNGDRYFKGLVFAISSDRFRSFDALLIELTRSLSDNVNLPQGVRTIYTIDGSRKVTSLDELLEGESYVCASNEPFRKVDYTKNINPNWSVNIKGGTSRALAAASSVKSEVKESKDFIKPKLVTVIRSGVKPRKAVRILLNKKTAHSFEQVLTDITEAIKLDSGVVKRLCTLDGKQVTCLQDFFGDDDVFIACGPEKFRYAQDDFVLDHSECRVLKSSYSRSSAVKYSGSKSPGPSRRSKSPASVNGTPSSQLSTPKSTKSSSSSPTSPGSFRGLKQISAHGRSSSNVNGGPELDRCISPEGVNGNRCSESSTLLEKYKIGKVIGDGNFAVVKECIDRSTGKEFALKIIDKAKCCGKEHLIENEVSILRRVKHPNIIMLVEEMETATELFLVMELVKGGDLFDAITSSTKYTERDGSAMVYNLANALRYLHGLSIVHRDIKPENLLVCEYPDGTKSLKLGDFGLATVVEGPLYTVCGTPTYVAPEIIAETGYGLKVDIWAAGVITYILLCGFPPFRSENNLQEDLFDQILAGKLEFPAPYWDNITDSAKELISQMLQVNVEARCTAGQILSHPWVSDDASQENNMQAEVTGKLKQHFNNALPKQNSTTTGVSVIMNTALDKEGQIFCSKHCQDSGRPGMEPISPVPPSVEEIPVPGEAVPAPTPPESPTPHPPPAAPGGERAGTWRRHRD
The conditions noted are these: at 1 µM.

The target of assay [5] is T1, Serine/threonine-protein kinase DCLK2 (Homo sapiens). The conditions noted are these: at 10 µM.
Assay [6] has as its target T2, Discoidin domain-containing receptor 2 (Homo sapiens) (UniProt Q16832).
T2 sequence (whole entry): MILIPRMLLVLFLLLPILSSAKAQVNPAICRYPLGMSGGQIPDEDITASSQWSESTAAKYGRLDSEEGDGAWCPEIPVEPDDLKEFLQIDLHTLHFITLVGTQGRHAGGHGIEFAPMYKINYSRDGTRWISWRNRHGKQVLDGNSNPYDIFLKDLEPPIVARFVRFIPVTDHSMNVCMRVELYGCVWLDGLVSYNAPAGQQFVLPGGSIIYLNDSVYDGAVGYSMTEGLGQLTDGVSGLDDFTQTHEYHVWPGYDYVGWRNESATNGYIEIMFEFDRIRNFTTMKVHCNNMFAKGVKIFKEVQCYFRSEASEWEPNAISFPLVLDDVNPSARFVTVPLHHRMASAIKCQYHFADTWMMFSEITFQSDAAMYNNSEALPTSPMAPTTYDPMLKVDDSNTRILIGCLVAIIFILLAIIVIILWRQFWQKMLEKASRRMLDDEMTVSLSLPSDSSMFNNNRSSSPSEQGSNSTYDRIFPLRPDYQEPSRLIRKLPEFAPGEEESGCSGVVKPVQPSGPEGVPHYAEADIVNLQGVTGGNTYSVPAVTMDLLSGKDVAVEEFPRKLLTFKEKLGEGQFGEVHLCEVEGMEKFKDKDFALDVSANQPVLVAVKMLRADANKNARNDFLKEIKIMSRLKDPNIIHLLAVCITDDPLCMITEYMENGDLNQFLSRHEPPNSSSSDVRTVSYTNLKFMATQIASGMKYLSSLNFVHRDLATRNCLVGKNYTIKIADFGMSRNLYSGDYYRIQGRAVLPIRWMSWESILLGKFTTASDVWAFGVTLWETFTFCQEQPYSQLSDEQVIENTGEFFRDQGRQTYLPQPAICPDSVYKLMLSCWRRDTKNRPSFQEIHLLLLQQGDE
The settings on record: at 1 µM.

Assay [7] concerns the target T2, Discoidin domain-containing receptor 2 (Homo sapiens). The conditions noted are these: at 10 µM.
Assay [8] concerns the target T3, Myotonin-protein kinase (Homo sapiens) (UniProt Q09013).
T3 sequence (whole entry): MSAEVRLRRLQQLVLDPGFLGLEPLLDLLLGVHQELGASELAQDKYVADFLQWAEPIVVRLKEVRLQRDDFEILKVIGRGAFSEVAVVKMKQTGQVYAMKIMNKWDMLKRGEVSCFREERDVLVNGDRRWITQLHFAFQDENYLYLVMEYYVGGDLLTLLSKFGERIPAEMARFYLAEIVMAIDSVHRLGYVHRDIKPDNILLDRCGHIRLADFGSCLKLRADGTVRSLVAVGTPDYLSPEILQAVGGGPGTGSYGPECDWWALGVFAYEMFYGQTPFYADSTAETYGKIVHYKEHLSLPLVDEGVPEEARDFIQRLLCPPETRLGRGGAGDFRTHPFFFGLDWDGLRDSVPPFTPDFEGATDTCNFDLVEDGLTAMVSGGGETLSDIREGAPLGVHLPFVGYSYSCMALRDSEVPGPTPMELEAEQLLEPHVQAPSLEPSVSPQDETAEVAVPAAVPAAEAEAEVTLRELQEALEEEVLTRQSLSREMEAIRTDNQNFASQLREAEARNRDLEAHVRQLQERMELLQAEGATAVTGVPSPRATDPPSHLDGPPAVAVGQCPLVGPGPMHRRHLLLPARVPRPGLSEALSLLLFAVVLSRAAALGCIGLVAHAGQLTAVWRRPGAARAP
The conditions noted are these: at 1 µM.

The target of assay [9] is T3, Myotonin-protein kinase (Homo sapiens). The conditions noted are these: at 10 µM.
The target in assay [10] is T4, Serine/threonine-protein kinase 17A (Homo sapiens) (UniProt Q9UEE5).
T4 sequence (whole entry): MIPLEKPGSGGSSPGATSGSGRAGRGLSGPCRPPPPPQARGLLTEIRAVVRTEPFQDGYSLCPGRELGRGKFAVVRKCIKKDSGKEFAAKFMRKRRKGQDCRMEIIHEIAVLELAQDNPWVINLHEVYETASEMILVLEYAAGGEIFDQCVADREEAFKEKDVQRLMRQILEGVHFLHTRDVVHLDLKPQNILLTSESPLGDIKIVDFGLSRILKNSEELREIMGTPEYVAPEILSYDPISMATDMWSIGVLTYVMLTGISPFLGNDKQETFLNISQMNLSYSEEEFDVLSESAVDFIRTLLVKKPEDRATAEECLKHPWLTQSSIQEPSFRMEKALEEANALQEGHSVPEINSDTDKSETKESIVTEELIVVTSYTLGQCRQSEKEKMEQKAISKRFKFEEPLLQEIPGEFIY
The settings on record: at 1 µM.

Assay [11] addresses T4, Serine/threonine-protein kinase 17A (Homo sapiens). The settings on record: at 10 µM.
Assay [12] concerns the target T5, Dual specificity tyrosine-phosphorylation-regulated kinase 2 (Homo sapiens) (UniProt Q92630).
T5 sequence (whole entry): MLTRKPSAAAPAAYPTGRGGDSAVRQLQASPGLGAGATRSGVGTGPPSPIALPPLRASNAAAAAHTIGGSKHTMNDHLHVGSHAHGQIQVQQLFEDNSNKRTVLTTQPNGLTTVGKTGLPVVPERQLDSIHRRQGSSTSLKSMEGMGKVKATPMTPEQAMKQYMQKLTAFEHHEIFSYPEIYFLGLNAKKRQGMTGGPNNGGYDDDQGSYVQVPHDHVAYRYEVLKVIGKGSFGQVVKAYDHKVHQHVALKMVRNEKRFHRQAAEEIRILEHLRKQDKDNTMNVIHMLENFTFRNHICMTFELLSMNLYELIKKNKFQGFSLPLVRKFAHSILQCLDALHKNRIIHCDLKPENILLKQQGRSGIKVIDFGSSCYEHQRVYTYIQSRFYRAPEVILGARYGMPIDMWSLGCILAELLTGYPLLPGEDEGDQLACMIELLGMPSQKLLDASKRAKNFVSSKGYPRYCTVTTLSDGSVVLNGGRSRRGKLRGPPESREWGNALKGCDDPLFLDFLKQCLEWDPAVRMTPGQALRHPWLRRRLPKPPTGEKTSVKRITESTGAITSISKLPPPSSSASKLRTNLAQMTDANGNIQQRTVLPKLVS
The conditions noted are these: at 1 µM.

Assay [13] has as its target T5, Dual specificity tyrosine-phosphorylation-regulated kinase 2 (Homo sapiens). The conditions noted are these: at 10 µM.
Assay [14] deals with T6, Ephrin type-A receptor 1 (Homo sapiens) (UniProt P21709).
T6 sequence (whole entry): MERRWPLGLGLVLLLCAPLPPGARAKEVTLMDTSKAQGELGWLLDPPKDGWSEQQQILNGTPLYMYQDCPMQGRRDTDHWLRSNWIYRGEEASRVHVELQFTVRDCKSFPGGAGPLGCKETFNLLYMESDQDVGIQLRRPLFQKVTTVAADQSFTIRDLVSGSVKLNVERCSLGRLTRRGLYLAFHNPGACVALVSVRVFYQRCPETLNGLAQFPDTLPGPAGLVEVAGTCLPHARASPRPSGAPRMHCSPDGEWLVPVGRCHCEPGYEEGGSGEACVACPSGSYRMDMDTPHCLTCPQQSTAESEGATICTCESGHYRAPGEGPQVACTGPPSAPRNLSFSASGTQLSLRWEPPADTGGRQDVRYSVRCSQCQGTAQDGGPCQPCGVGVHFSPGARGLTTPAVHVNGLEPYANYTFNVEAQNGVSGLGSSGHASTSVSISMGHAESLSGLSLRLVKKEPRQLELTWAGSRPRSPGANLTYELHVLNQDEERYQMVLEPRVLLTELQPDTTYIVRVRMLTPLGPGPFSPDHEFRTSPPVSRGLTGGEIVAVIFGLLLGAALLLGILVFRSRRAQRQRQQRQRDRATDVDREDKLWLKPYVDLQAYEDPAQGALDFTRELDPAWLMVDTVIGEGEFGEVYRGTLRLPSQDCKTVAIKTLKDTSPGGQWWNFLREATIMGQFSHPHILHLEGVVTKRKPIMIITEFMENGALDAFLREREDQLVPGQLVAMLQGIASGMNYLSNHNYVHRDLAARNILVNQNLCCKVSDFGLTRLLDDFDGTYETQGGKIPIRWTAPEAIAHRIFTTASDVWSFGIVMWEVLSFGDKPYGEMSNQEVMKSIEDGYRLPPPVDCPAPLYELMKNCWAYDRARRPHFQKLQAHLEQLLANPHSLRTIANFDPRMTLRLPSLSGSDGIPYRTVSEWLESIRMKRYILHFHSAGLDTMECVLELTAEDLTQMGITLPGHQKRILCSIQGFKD
The conditions noted are these: at 1 µM.

For assay [15], the target named is T6, Ephrin type-A receptor 1 (Homo sapiens). The conditions noted are these: at 10 µM.
The target of assay [16] is Ephrin type-A receptor 2 (Homo sapiens) (UniProt P29317). The conditions noted are these: at 1 µM.
For assay [17] the target is unchanged. The conditions noted are these: at 10 µM.
The target in assay [18] is T7, Ephrin type-A receptor 3 (Homo sapiens) (UniProt P29320).
T7 sequence (whole entry): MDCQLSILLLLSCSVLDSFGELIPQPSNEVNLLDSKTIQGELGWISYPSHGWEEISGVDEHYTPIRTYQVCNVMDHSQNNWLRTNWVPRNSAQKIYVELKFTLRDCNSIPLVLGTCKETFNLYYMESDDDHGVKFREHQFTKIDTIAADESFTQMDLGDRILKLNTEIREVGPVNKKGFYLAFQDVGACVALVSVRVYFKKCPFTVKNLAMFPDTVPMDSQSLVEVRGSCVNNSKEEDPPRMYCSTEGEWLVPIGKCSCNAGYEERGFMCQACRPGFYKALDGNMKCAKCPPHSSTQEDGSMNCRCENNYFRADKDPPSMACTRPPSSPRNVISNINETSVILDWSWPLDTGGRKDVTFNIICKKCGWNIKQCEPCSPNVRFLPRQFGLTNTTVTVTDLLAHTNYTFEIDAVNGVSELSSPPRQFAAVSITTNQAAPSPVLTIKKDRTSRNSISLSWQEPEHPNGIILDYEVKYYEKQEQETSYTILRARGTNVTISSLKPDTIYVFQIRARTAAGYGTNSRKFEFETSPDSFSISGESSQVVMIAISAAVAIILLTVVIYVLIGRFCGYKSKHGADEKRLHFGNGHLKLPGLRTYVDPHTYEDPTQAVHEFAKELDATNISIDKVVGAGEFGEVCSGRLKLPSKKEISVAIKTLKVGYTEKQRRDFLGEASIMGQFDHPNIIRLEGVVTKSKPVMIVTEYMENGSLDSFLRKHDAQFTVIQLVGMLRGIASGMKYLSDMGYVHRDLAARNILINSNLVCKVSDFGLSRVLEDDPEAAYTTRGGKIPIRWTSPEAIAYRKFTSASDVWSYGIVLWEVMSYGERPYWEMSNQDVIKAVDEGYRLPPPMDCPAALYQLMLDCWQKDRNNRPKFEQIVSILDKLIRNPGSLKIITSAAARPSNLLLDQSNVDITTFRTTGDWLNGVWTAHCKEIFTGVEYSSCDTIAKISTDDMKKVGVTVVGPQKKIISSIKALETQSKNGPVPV
The conditions noted are these: at 1 µM.

Sequence of Ephrin type-A receptor 2 (Homo sapiens) (P29317 whole entry): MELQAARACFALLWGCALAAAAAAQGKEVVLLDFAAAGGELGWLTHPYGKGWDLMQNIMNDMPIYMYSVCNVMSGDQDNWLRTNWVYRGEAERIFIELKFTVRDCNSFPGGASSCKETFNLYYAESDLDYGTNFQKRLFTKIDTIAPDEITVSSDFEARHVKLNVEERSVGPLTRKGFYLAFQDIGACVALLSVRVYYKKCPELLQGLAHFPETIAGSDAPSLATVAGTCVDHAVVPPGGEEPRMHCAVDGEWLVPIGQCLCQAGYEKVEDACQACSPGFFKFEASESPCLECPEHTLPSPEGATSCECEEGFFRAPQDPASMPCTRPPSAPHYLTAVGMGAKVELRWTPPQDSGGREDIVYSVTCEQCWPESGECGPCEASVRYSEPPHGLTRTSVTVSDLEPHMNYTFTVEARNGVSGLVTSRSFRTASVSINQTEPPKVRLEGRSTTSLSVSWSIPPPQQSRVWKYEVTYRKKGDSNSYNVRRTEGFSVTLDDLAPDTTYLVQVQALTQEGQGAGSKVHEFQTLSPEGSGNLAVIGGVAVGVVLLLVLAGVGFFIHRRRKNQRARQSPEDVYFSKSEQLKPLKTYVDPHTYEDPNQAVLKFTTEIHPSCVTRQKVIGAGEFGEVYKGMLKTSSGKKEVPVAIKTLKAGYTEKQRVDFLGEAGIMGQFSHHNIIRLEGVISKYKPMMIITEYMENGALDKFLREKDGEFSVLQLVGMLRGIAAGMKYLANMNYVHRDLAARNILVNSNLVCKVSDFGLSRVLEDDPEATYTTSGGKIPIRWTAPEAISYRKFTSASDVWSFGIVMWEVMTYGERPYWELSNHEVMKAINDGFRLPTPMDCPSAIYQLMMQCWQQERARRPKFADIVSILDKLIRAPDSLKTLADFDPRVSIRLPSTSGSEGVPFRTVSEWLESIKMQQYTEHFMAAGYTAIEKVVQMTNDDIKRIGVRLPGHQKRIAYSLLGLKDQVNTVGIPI
Sequence of Death-associated protein kinase 2 (Homo sapiens) (Q9UIK4 whole entry, looked up): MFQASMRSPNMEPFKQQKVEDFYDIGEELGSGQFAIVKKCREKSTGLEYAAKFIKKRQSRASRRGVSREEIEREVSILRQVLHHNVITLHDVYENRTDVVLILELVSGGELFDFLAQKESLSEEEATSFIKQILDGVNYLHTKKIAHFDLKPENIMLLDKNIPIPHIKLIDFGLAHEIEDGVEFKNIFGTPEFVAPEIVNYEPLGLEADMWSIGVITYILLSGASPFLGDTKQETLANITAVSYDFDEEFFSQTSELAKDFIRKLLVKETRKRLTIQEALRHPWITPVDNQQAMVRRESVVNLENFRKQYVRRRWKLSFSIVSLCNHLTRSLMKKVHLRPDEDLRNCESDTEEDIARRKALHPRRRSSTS
Sequence of Death-associated protein kinase 1 (Homo sapiens) (P53355 whole entry, looked up): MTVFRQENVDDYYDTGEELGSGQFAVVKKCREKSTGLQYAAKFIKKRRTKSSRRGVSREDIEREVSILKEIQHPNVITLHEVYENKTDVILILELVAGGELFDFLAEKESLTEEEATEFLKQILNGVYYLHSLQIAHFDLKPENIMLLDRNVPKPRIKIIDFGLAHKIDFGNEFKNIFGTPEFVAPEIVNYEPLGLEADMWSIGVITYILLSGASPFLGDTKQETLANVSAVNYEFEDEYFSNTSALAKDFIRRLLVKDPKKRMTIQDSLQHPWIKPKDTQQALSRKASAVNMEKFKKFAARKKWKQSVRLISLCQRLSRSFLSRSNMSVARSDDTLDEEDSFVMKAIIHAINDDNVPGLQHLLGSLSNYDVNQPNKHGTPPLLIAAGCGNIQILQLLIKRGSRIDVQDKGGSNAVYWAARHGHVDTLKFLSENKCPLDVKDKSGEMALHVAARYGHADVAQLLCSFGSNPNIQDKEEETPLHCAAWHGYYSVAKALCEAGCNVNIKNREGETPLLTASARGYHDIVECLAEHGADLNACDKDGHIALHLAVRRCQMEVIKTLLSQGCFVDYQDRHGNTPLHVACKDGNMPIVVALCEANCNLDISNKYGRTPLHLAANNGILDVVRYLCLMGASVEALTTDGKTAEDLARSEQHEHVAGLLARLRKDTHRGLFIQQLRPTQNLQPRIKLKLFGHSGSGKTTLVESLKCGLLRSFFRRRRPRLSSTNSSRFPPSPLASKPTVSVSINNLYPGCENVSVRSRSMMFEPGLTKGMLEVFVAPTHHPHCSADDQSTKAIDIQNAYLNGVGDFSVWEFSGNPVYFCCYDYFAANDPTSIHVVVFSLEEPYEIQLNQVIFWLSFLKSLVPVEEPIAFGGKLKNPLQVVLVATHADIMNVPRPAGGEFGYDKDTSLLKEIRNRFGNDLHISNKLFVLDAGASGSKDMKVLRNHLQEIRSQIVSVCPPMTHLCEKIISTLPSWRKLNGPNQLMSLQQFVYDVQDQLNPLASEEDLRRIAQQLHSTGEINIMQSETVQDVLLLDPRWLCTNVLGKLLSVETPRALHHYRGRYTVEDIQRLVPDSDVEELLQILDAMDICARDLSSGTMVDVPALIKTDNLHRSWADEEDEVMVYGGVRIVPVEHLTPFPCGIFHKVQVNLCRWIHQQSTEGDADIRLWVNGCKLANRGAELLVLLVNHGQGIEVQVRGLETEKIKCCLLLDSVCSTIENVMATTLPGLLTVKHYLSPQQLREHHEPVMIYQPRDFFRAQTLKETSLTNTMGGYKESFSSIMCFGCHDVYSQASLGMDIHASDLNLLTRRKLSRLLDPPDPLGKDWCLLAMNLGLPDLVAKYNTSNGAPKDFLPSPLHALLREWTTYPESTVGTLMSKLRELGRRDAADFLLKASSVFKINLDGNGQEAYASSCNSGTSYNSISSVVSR

By residual activity is commonly meant the signal under treatment as a percentage of the control signal. Turning to `O=C1NC(=O)c2c1c1c3ccccc3[nH]c1c1[nH]c3cc(Br)ccc3c21`, the residual activity in assay [1] worked out at 92%; in assay [2], 98%; in [3] it was 71%; in [4], 83%; in assay [5], 96%; in assay [6], 101%. In addition, the residual activity in [7] amounted to 98%; in [8], 115%; in assay [9] it was 97%; in assay [10] it was 67%; in [11] it was 4%; in assay [12] it was 100%. Moreover, the residual activity in [13] turned out to be 75%; in assay [14], 96%; in [15], 86%; in [16] it was 98%; in assay [17] it was 114%; in assay [18], 93%.
